IDE exosite FP = exo-site inhibitors of human IDE, primary screen, biochemical, fluorescence anisotropy, probe displacement; 17,000 compounds, 6.3% hits; Insulin-degrading enzyme (Homo sapiens), P14735; z-score at 20 µM; purified IDE, FL-6b probe fluorescence polarization; active compounds read low;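 active = z-score of -3 or lower, meaning strong loss of probe binding signal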;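 also: His-tagged human IDE residues 42-1019 made in E. coli with 30 nM FL-6b probe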
Numbers stand for hits. The entries come from a sample that favours hits as a whole.

What do the screens show for `CCCC#Cc1ccc([C@H]2[C@@H](CO)N3C(=O)CN(C(=O)NCCC)C[C@@H]23)cc1`?
IDE exosite FP: inactive

How did N#C[C@H]1[C@H](c2ccc(C#Cc3ccc(F)cc3)cc2)[C@H](CO)N1C(=O)C1CC1 do in these assays?
IDE exosite FP: inactive

What do the screens show for `CCC(=O)N1[C@H](CO)[C@@H](c2ccc(-c3cccc(F)c3)cc2)[C@@H]1CNC(C)=O`?
IDE exosite FP: inactive

Results for CCCN1CCC2(CC1)CN(Cc1ccc3c(c1)OCO3)[C@H](CO)c1[nH]c3cc(OC)ccc3c12 ?
IDE exosite FP: inactive

Results for Cc1noc(C)c1NC(=O)Nc1ccc2c(c1)C(=O)N(C)[C@H]1CC[C@H](CC(=O)N[C@@H]3CCN(Cc4ccccc4)C3)O[C@H]1CO2 ?
IDE exosite FP: inactive

Results for O=C(c1cccnc1)N1CC(=O)N2[C@H](CO)[C@@H](c3ccc(-c4ccc(F)cc4)cc3)[C@H]2C1 ?
IDE exosite FP: inactive

What do the screens show for `Cc1ccccc1-c1ccc(C2[C@@H]3CN(S(=O)(=O)c4cn(C)cn4)C[C@H]2N3)cc1` (stereo partly specified)?
IDE exosite FP: -5.27

How did COc1ccc(C#Cc2ccc([C@H]3[C@@H](CO)N4C(=O)CN(C(C)=O)C[C@@H]34)cc2)cc1 do in these assays?
IDE exosite FP: inactive

How did CCCC(=O)N1CC2(C1)CN(Cc1cccnc1)[C@H](CO)c1[nH]c3cc(OC)ccc3c12 do in these assays?
IDE exosite FP: -3.1

Results for O=S(=O)(c1ccccc1)N1CCCCN2[C@H](CO)[C@@H](c3ccc(-c4ccccc4F)cc3)[C@@H]2C1 ?
IDE exosite FP: inactive

How did COc1ccc([C@@H]2C/C=C\C[C@@H](c3ccc(F)cc3)NC(=O)CCC(=O)N2)c(OC)c1 do in these assays?
IDE exosite FP: inactive

What do the screens show for `CS(=O)(=O)N1CC(=O)N2[C@H](CO)[C@@H](c3ccc(C#CCc4ccccc4)cc3)[C@@H]2C1`?
IDE exosite FP: inactive

How did O=C(C[C@@H]1C[C@H]2c3cc(NC(=O)NC4CCCC4)ccc3O[C@H]2[C@@H](CO)O1)NCc1ccccc1F do in these assays?
IDE exosite FP: inactive

What do the screens show for `CCCNC(=O)N1[C@H](CO)[C@H](c2ccccc2-c2ccccc2)[C@@H]1C#N`?
IDE exosite FP: inactive

Results for C[C@@H]1CN([C@H](C)CO)C(=O)c2cccc(NS(=O)(=O)c3cn(C)cn3)c2O[C@H]1CN(C)Cc1ccc(Oc2ccccc2)cc1 ?
IDE exosite FP: inactive

How did C/C=C/c1ccc([C@@H]2[C@@H](CO)N3C(=O)CN(C(=O)c4cnccn4)C[C@@H]23)cc1 do in these assays?
IDE exosite FP: inactive

How did COc1ccccc1C#Cc1ccc([C@H]2[C@@H](C#N)N(C(=O)C3CC3)[C@@H]2CO)cc1 do in these assays?
IDE exosite FP: -5.3

What do the screens show for `CC(C)NC(=O)N1CCCCN2[C@@H](CO)[C@@H](c3ccc(C#Cc4ccccc4F)cc3)[C@@H]2C1`?
IDE exosite FP: -3.1

Results for CCC(=O)NC[C@H]1[C@@H](c2ccc(C3=CCCC3)cc2)[C@H](CO)N1C(=O)C1CC1 ?
IDE exosite FP: inactive

What do the screens show for `CCS(=O)(=O)Nc1ccc2c(c1)C(=O)N(C)[C@@H]1CC[C@@H](CC(=O)N3CCN(C)CC3)O[C@H]1CO2`?
IDE exosite FP: inactive

What do the screens show for `N#C[C@H]1N[C@H](CO)[C@H]1c1ccc(-c2ccccc2F)cc1`?
IDE exosite FP: inactive

How did CCCNC(=O)N1[C@@H]2Cn3c(cccc3=O)[C@H]1[C@@H](C(=O)N1CCC(Cc3ccccc3)CC1)[C@@H]2CO do in these assays?
IDE exosite FP: inactive

What do the screens show for `COc1ccc(S(=O)(=O)N2CCCCN3[C@H](C2)[C@H](c2ccc(C#CC4CC4)cc2)[C@@H]3CO)cc1`?
IDE exosite FP: inactive

What do the screens show for `COc1cc(CN2CC3(CCN(C(=O)c4cccnc4)CC3)c3c([nH]c4cc(OC)ccc34)[C@@H]2CO)cc(OC)c1`?
IDE exosite FP: -4.1

What do the screens show for `COc1ccccc1C#Cc1ccc([C@@H]2[C@H](C#N)N(C(=O)C3CC3)[C@H]2CO)cc1`?
IDE exosite FP: -9.3

What do the screens show for `N#C[C@@H]1[C@H](c2ccc(-c3cccc(F)c3)cc2)[C@@H](CO)N1C(=O)NC1CCCC1`?
IDE exosite FP: inactive

Results for N#C[C@@H]1N[C@H](CO)[C@H]1c1ccc(-c2ccccc2F)cc1 ?
IDE exosite FP: inactive

What do the screens show for `Cc1cccc(-c2ccc([C@H]3[C@H](CO)N4C(=O)CN(C(=O)NC5CCCCC5)C[C@@H]34)cc2)c1`?
IDE exosite FP: -16.3

How did COc1ccccc1-c1ccc([C@H]2[C@@H](CO)N[C@@H]2CNC(=O)C2CCCC2)cc1 do in these assays?
IDE exosite FP: -11

Results for COc1cccc(-c2ccc([C@@H]3[C@H]4CN(C(=O)C5CCCCC5)CC(=O)N4[C@H]3CO)cc2)c1 ?
IDE exosite FP: -7.6

How did C[C@H](CO)N1C[C@H](C)[C@@H](CN(C)C(=O)[C@@H](Cc2ccccc2)N(C)C)OCc2ccccc2-c2c(n(C)c3ccccc23)C1=O do in these assays?
IDE exosite FP: inactive

Results for O=C(C1CCOCC1)N1CC(=O)N2[C@H](CO)[C@@H](c3ccc(C#CC4CC4)cc3)[C@@H]2C1 ?
IDE exosite FP: inactive

How did Cc1cccc(-c2ccc([C@@H]3[C@@H](CO)N4CCCCN(S(=O)(=O)c5ccccc5F)C[C@H]34)cc2)c1 do in these assays?
IDE exosite FP: inactive

Results for O=C(C1CCOCC1)N1CC(=O)N2[C@H](CO)[C@H](c3ccc(C#Cc4cccc(F)c4)cc3)[C@@H]2C1 ?
IDE exosite FP: -8.2

How did CC(C)N(C[C@@H]1N[C@H](CO)[C@@H]1c1ccc(C2=CCCC2)cc1)C(=O)C1CC1 do in these assays?
IDE exosite FP: inactive

What do the screens show for `CCCNC(=O)N1[C@H](C#N)[C@@H](c2ccc(-c3cccc(OC)c3)cc2)[C@H]1CO`?
IDE exosite FP: inactive

How did O=C(c1cccnc1)N1CC(=O)N2[C@H](CO)[C@H](c3ccc(-c4ccccc4F)cc3)[C@H]2C1 do in these assays?
IDE exosite FP: inactive

How did CN1C(=O)c2cc(NC(=O)c3cnccn3)ccc2OC[C@@H]2O[C@@H](CC(=O)NCC3CCCCC3)CC[C@H]21 do in these assays?
IDE exosite FP: inactive

What do the screens show for `N#C[C@@H]1N[C@@H](CO)[C@@H]1c1ccc(-c2ccccc2F)cc1`?
IDE exosite FP: inactive

Results for CC(=O)N1CCCCN2[C@H](CO)[C@@H](c3ccc(C#Cc4ccccc4F)cc3)[C@H]2C1 ?
IDE exosite FP: -5.25

What do the screens show for `O=C(Nc1ccc(F)cc1)N1CC(=O)N2[C@H](CO)[C@H](c3ccc(-c4ccc(F)cc4)cc3)[C@@H]2C1`?
IDE exosite FP: inactive

What do the screens show for `COCC(=O)N1[C@@H](C#N)[C@@H](c2ccccc2)[C@@H]1CO`?
IDE exosite FP: inactive

What do the screens show for `O=C(c1ccc(F)cc1)N1CC(=O)N2[C@@H](CO)[C@H](c3ccc(C#CCC4CCCC4)cc3)[C@@H]2C1`?
IDE exosite FP: inactive

Results for O=C(O)C[C@H]1C[C@H]2c3cc(NC(=O)Cc4ccncc4)ccc3O[C@H]2[C@@H](CO)O1 ?
IDE exosite FP: inactive

Results for COc1ccccc1NC(=O)Nc1ccc2c(c1)C(=O)N(C)[C@H]1CC[C@H](CC(=O)Nc3ccc4c(c3)COC4)O[C@@H]1CO2 ?
IDE exosite FP: inactive

What do the screens show for `C[C@H]1COCc2cn(nn2)CCCC(=O)N1`?
IDE exosite FP: inactive

How did OC[C@@H]1[C@H](c2ccc(-c3ccccc3)cc2)[C@H]2CN(Cc3ccccn3)CCCCN12 do in these assays?
IDE exosite FP: inactive

Screens from PubChem.
